The source of these data is PubChem BioAssay AID504333 (National Center for Advancing Translational Sciences (NCATS), 2011).

Each structure is given as a SMILES string. Among all 360,000 compounds or so, about 16,000 (4.4%) were called active. Not shown: some 9% with an inconclusive outcome. Calls come from the whole dose curve; as a rule, active = well fitted inhibition curve with a large enough effect; inconclusive = small, poorly fitted or top-dose-only effect; inactive = no such curve, though single readings can be large or run the other way. What follows is part of a selection rich in actives, with near analogues and random picks from the rest.
% is set by controls: 0 for no effect and ±100 for the full control effect; potency is the fitted concentration of half-maximal effect.

Sequence of Bromodomain adjacent to zinc finger domain protein 2B (Homo sapiens) (Q9UIF8 whole entry, looked up, the tested form may be a part): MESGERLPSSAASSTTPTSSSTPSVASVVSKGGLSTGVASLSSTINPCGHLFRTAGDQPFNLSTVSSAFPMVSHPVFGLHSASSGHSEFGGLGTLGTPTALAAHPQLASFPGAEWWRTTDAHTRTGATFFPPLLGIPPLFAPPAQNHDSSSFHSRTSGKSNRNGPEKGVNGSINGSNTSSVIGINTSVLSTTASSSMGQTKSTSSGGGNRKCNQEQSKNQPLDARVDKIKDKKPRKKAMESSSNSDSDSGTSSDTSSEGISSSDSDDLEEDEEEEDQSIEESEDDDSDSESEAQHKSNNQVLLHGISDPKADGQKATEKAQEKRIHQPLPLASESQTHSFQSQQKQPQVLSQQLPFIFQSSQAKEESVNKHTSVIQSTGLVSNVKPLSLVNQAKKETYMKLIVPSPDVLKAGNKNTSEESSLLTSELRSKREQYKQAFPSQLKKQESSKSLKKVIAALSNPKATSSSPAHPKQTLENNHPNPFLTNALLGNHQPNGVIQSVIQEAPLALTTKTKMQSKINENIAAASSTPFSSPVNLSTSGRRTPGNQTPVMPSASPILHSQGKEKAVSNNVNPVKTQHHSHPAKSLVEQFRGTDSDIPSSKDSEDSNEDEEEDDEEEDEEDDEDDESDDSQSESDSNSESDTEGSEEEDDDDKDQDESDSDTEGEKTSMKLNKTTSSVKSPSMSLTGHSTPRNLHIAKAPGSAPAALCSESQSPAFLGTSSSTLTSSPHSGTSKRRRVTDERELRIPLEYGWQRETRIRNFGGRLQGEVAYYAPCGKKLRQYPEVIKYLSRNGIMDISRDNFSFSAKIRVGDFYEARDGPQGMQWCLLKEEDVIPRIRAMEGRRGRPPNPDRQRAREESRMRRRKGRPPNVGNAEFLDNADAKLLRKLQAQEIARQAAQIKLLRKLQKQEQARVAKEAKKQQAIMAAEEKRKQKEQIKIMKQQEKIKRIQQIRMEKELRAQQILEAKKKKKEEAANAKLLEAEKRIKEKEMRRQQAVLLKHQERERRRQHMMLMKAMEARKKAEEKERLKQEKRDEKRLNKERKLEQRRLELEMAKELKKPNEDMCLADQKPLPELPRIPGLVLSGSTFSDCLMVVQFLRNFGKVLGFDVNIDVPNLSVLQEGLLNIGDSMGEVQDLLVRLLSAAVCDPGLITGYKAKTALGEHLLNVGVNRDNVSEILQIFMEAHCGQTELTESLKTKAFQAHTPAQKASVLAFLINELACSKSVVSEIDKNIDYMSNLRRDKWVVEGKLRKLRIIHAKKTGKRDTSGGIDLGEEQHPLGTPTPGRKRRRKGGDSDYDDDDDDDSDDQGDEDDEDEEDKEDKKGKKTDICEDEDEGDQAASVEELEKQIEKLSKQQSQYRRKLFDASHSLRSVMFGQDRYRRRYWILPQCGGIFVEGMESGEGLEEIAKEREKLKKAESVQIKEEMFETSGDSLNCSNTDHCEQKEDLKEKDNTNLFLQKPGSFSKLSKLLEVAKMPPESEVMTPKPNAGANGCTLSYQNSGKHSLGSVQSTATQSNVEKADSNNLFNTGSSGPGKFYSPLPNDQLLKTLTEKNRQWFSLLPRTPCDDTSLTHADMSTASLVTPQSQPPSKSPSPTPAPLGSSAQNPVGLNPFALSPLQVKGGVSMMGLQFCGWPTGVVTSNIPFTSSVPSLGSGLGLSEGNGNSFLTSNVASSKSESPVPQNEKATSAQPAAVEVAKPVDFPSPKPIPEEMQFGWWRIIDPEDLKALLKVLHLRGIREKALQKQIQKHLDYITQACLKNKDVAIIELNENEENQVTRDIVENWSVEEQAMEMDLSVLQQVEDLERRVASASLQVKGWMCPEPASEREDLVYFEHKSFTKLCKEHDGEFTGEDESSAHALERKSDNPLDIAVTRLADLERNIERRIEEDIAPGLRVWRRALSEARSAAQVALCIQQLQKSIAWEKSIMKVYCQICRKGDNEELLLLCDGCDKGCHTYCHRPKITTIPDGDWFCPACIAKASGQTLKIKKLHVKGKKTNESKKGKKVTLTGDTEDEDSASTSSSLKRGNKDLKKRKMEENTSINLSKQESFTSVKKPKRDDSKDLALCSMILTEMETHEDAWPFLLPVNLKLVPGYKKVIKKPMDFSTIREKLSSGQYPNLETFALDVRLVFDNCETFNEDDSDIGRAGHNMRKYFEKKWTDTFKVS

In this experiment the target is Bromodomain adjacent to zinc finger domain protein 2B (Homo sapiens) (UniProt Q9UIF8). Put plainly: qHTS Assay for Inhibitors of BAZ2B. Note: nearly all actives have a fitted effect of over 60% in size. The settings on record: AlphaScreen BAZ2B-H3K14Ac peptide displacement; series mostly up to 114 µM; activity change, negative = inhibition: at the top concentration. From the text:
BAZ2B (bromodomain adjacent to zinc finger domain, 2B) belongs to a family of ubiquitously expressed bromodomain containing proteins, which biological function has not yet been elucidated. […] The interaction of BAZ2B with ISWI mediated by the BAZ1 motif has recently been described. […] The protocol is based on the AlphaScreen (PerkinElmer) displacement assay developed by NCGC [5], but uses the peptide ligand Biot-H3K14Ac, a high affinity binding partner for BAZ2B, in an AlphaScreen format. Although AlphaScreen has significant advantages with its utility in a variety of epigenetic target assays, the primary screening data provided in this deposition should be used with caution due to the prevalence of screening artifacts. The top compound concentration tested was 110uM in this assay, which increases number of actives and potential artifacts. An AlphaScreen counterscreen is highly recommended to be run against any putative actives to eliminate non-specific artifacts. Alternatively, one can use other AlphaScreen assays in PubChem to filter out promiscuous hits. Eberharter, A. et al. ACF1 improves the effectiveness of nucleosome mobilization by ISWI through PHD-histone contacts. The EMBO journal 23, 4029-4039. 2004. PMID: 15457208 [2] Jones, M.H. et al. A novel family of bromodomain genes. Genomics 63, 40-45. 2000. PMID: 10662543 [3] Yasgar, et al. Compound Management for Quantitative High-Throughput Screening. JALA. 2008 Apr;13(2):79-89. PMID: 18496600 [4] Inglese, et al. Quantitative high-throughput screening: a titration-based approach that efficiently identifies biological activities in large chemical libraries. Proc Natl Acad Sci. 1;103(31):11473-8. 2006. PMID: 16864780 [5] Quinn et al. A chemiluminescence-based method for identification of histone lysine methyltransferase inhibitors. Mol Biosyst 6(5): 782-8. 2010. PMID: 20567762 [6] Baell,Holloway. New substructure filters for removal of pan assay interference compounds (PAINS) from screening libraries and for their exclusion in bioassays. J Med Chem. 53(7):2719-40. 2010. PMID: 20131845 NIH Molecular Libraries Probe Production Network [MLPCN] NIH Chemical Genomics Center [NCGC] Structural Genomics Consortium (SGC) NIH Grant: 5U54 MH084681-02
To each well of a 1,536w plate, 2ul of BAZ2B protein (final 50nM) and 1ul biotinylated histone peptide acetylated at Lys14 [b-H3(5-23)K14Ac] (final 50nM) were added in 1x PBS buffer, pH 7.4, containing 0.01% Tween-20, using a nanoliter dispenser. Formation of a protein-peptide complex proceeded at room temperature for 30 min. A Kalypsys pin-tool was employed to transfer 23 nL of library compound solution in DMSO to each well. Following a 30 min incubation of the protein-peptide complex with compounds at room temperature, a mixture of 40 ug/mL each streptavidin-coated donor and nickel chelate acceptor AlphaScreen beads (final 10 ug/mL) were added in a 1ul dispense for a final volume of 4ul. A brief centrifugation followed (1000rpm, 1 min) and were then incubated protected from the light for 20 min at room temperature. Plates were read on an EnVision multilabel plate reader using the 1,536 plate HTS AlphaScreen aperture (excitation time 80 ms, measurement time 240 ms).
(In qHTS, concentration-response curves come from the screen itself.)
For `CC1=C(c2ccc(C)cc2)S(=O)(=O)NC1=NCCCN1CCN(c2cc(C)ccc2C)CC1`, the “activity change, negative = inhibition” value is -24.4% (inactive).
The same measure, in the same setting: to `Cc1cccc(-n2c(N)c(C(=O)N3CCN(C)CC3)sc2=S)c1` belongs -8.65% (inactive); to `O=S(=O)(c1ccccc1)c1nc(-c2ccccc2)oc1NCCCN1CCOCC1`, 1.55% (inactive).
On to `Cc1ccc(-n2nc(C)c(C(=O)O)c2-n2cccc2)cc1`, for which the Potency was 50.1 µM (active).
`CCOc1cccc(NC(=O)c2ccc(F)c(S(=O)(=O)N(CC)c3cccc(C)c3)c2)c1`: the “activity change, negative = inhibition” value was 8.6% (inactive).
As for `CCc1nnc(SCc2nc(-c3cccc(C)c3)oc2C)c2cc3sc(C)cc3n12`, the “activity change, negative = inhibition” value is -3.25% (inactive).
The same measure, in the same setting: with `COC(=O)Cc1ccc(NC(=S)NCc2ccccc2)cc1` the figure was -2.73% (inactive).
Take `CCc1nnc(NC(=O)c2nc3nccc(C)n3n2)s1`: the Potency was 70.8 µM (active).
As for `Cc1sc2nc(CSCC(=O)NC3CCCCC3)[nH]c(=O)c2c1C`, the “activity change, negative = inhibition” value is 9.45% (inactive).
Same read-out and setting: to `CCc1cnc2c(c1SCC(=O)N1CCC(C)CC1)c(=O)n(C)c(=O)n2C` belongs -4.76% (inactive).
As to `CCC(=O)Nc1cccc(C(=O)OCc2cc(=O)n3nc(CC)sc3n2)c1`, the “activity change, negative = inhibition” value was -13.9% (inactive).
The same measure, in the same setting: with `COc1cccc(Cn2cnc3c([N+](=O)[O-])c(C)c(C)cc32)c1` the figure was -22.6% (inactive); with `Cc1cc(O)c(C(c2ccccc2)N2CCN(c3ccccc3F)CC2)c(=O)n1Cc1ccco1` (centres undefined), -38.4% (inactive); with `O=C(CN1C(=O)CCC1=O)Nc1ccc(S(=O)(=O)N2CCOCC2)cc1`, -5.81% (inactive).
On the same count and under the same terms, to `CCc1ccc(NC(=O)c2cc(S(=O)(=O)NC3CCCCCC3)ccc2F)cc1` belongs -1.62% (inactive); to `Cc1cccc(N2CCN(c3c(CN4CCCC4)c(=O)oc4ccccc34)CC2)c1C`, -9.79% (inactive).
With `Oc1c(Cl)cc(Cl)c(Cl)c1Cc1c(O)c(Cl)cc(Cl)c1Cl`, the Potency is 50.1 µM (active).
In the case of `O=[N+]([O-])c1ccccc1Nc1ccc(O)cc1`, the Potency is 39.8 µM (active).
Take `CCC(Sc1nc2n[nH]c(C)c2c(=N)n1-c1ccccc1Cl)C(=O)N(CC)CC` (centres undefined): the “activity change, negative = inhibition” value is 4.48% (inactive).
With `C=C1c2c(Cl)ccc(O)c2C(O)=C2C(=O)[C@]3(O)C(O)=C(C(N)=O)C(=O)[C@@H](N(C)C)[C@@H]3[C@@H](O)C12` (some centres undefined), the Potency is 2.82 µM (active).
On to `CCCOc1ccccc1C1CC(=O)Nc2cc3c(cc21)OCO3` (centres undefined), for which the Potency is 28.2 µM (active).
With `CN1C2CCC1/C(=C\c1ccccc1Cl)C(=O)/C2=C\c1ccccc1Cl`, the Potency was 39.8 µM (active).
For `Cc1ccc(COC(=O)CN2C(=O)NC3(CCCC3)C2=O)cc1`, the “activity change, negative = inhibition” value was 10.3% (inactive).
Same read-out and setting: with `CN(CC(=O)Nc1ccccc1F)S(=O)(=O)c1ccc2c(c1)c(=O)n(C)c(=O)n2C` the figure was 4.31% [at 57.1 µM] (inactive); with `CCCCc1nc2ccccc2c(=O)n1NC(=O)c1c(O)c2cccc3c2n(c1=O)CC3`, 23.1% (inactive); with `CCn1c(=O)cc(OCC(=O)Nc2cc(Cl)c(OC)cc2OC)c2ccccc21`, -13.1% (inactive).
For `CCC(=O)N1c2ccccc2CC1C(=O)N1CCN(c2cccc(OC)c2)CC1` (centres undefined), the “activity change, negative = inhibition” value is -5.26% (inactive).
The same measure, in the same setting: with `COc1ccc(CCNC(=O)c2cnc3sc(N4CCCCCC4)nn3c2=O)cc1OC` the figure was -16.6% (inactive).
Same read-out and setting: to `COc1ccc(-c2nn(-c3ccccc3)cc2CN2CCCO2)c(F)c1` belongs -14.8% (inactive).
On the same count and under the same terms, to `NC(=O)N/N=C\c1cccs1` belongs 23.3% (inactive); to `CCOc1ccccc1NC(=O)Cn1c2ncccc2c(=O)n1-c1ccc(C)c(C)c1`, 5.16% (inactive).
Consider `Cc1cc(CO)nn1-c1ccc([N+](=O)[O-])cc1`, for which the “activity change, negative = inhibition” value is -1.85% (inactive).
For the compound `C/C=C/c1ccc(OCCCCN2CCC(C)CC2)c(OC)c1`, the Potency was 35.5 µM (active).
With `Cc1cn(C)c(CC(=O)NCc2ccc(Cl)cc2)c1C(=O)O`, the “activity change, negative = inhibition” value was -29.8% (inactive).
On the same count and under the same terms, with `CCN(CCCNC(=O)c1cc2cc3cc(OC)ccc3nc2s1)c1ccccc1` the figure was -27.3% (inactive).
Same read-out and setting: to `COc1ccc(S(=O)(=O)N(CC(=O)N/N=C/c2ccccc2C(=O)O)c2ccccc2OC)cc1` belongs -4.57% (inactive); to `CCC(=O)N1N=C(c2ccc(OC)cc2)CC1c1cn(-c2ccccc2)nc1-c1cccs1` (centres undefined), -5.53% (inactive); to `CCOc1ccc(CCNC(=O)c2c(C)oc3ncn(C)c(=O)c23)cc1`, 16.3% [at 57.1 µM] (inactive).
Same read-out and setting: with `CCC(=O)Nc1ccc(C(=O)N2CCN(C(=O)c3ccco3)CC2)cc1` the figure was -11.3% (inactive).
Take `Cc1cc(NC(=O)c2cccc(Cl)c2)ccc1-c1cc2ccccc2oc1=O`: the “activity change, negative = inhibition” value was 5.75% (inactive).
Still for that read-out and setting: to `N#CC1=C(N)N(c2ccccc2)C2=C(C(=O)CCC2)C1c1ccccc1` (centres undefined) belongs -3% (inactive); to `NC(=O)C1CCN(C(=O)c2cccc(NC(=O)c3nsc4ccccc34)c2)CC1`, 4.68% (inactive); to `O=C(CN1CCCC1)N1CCN(c2ccccc2)CC1`, -2.41% (inactive).
Same read-out and setting: to `COCc1ccc(CN2CCC(Oc3ccc(C(=O)NCc4ccccn4)cc3)CC2)o1` belongs 0.52% (inactive); to `Cc1cccc(NC(=O)c2ccc3nc(C(C)C)oc3c2)c1C`, 27.1% (inactive).
With `Cc1ccc(NC(=S)Nc2ncccc2C)c(C)c1`, the Potency was 44.7 µM (active).
As to `CCc1ccc(CNCc2c(C(=O)O)n(Cc3ccc(F)cc3Cl)c3cc(OC)ccc23)cc1`, the “activity change, negative = inhibition” value is -4.3% (inactive).
On the same count and under the same terms, with `CC1(C)NC(=O)N(CCOc2cccc(Oc3ccccc3)c2)C1=O` the figure was 2.52% (inactive).
On the same count and under the same terms, with `COc1ccccc1CNC(=O)CCCCn1c(=O)c2ccccc2n(CC(=O)Nc2cc(Cl)ccc2C)c1=O` the figure was 1.31% (inactive).
